Screens deposited in PubChem BioAssay by several laboratories.
LGR2 antag: blocks bursicon-induced cAMP signaling via Drosophila LGR2. actives 0.35% (n = 380,000). inhibition, % at 9.99 µM. HEK293 LGR2, CRE-luciferase, bursicon-stimulated, 4 h;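 active means drop in luminescence signal, shown as inhibition above about 50% in the replicate tests, limit read from the data, passing the limit was not always enough; inconclusive means probably only some replicates passing the limit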;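 further: agonist challenge used bursicon conditioned medium at about half maximal strength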
LMP1 NFkB inh: Epstein-Barr LMP1 NF-kappaB reporter inhibition; AID 504558; inhibition, % at 12.5 µM; actives 0.69% (n = 350,000); LMP1-induced NF-kappaB luciferase reporter cells, luminescence; in the data active means inhibition above about 41%; inconclusive means no clear call, values can overlap the other calls
PAX8 reporter: lowers PAX8-driven luciferase in RMG-I cells; RMG-I TPO-luciferase reporter, SteadyGlo, 24 h; actives 1.2% (n = 360,000); inhibition, % at 12.6 µM;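 active means mean replicate inhibition at least 60% with every replicate also reaching 60%; inconclusive means only one of the two criteria is met; inactive means mean below 60% and not all replicates reaching 60%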;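 further: luciferase light reporting Pax8 driven TPO promoter activity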
TROY signal inh: blocks TROY-dependent signaling in reporter cells | Q293 LMP1-TROYcd NF-kB luciferase reporter, 4 h | inhibition, % at 10 µM | actives 0.98% (n = 360,000);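 active means compounds whose plate-normalised and pattern-corrected inhibition of the luciferase reporter signal at the single screening dose is 50% or more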
EWS-Fli inh: EWS/Fli transcriptional activity inhibition; inhibition, % at 12.6 µM; A673 NR0B1-luciferase reporter, viability-normalised; actives 0.67% (n = 350,000);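 active means mean inhibition of at least 50% after viability correction, with every replicate also passing that limit; inconclusive means mean reaches 50% but only one of two replicates passes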;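 further: firefly luciferase signal divided by Alamar Blue viability fluorescence both relative to DMSO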
TWEAK-Fn14 inh: inhibitors of TWEAK-Fn14 interaction signaling; actives 2% (n = 360,000); inhibition, % at 10 µM; TWEAK-stimulated Fn14 reporter cells, luciferase luminescence, 8 h; in the data active means inhibition above about 50%
Of the large screens only hits and unclear results are named; the others gave an inactive call; ! = a repeat was not active. Hits are enriched below; roughly 3.1% of the tested compounds scored in any of these assays.

NC(=O)[C@@H]1CC2(CC(c3cccc(NC(=O)COc4ccc(Cl)cc4)c3)=NO2)CN1C(=O)COc1ccc(Cl)cc1 (stereo partly drawn)	PAX8 reporter inconclusive, TWEAK-Fn14 inh 82
CCC(=O)Nc1ccc2c(c1)C(=O)N(C)C[C@@H](OC)[C@H](C)CN(CC1CC1)[C@H](C)CO2	none (no result: LMP1 NFkB inh, TROY signal inh, TWEAK-Fn14 inh)
COc1ccc2nc(Nc3sc4c(c3C(N)=O)CCCC4)sc2c1	TROY signal inh 58
COc1cc(OC)c2c(-c3cccc(-c4sccc4C(C)=O)c3)cc(=O)oc2c1	PAX8 reporter 84.4, EWS-Fli inh 55.8
CCc1ccc2[nH]c3nc(SCCN4CCOCC4)nnc3c2c1	none
Cc1cc(C)c(OCC(=O)Nc2cccc(NC(=O)c3ccco3)c2)c(Br)c1	TWEAK-Fn14 inh 56 (no result: PAX8 reporter, EWS-Fli inh)
CCN1CCN(c2ccc(S(=O)(=O)N3CCOCC3)cc2NC(=O)/C=C/c2ccc([N+](=O)[O-])cc2)CC1	PAX8 reporter 72.2
O=C(Nc1nc2ccccc2[nH]1)c1ccccc1OC(F)F	TWEAK-Fn14 inh 64 (no result: EWS-Fli inh)
OC(CSc1nc2ccccc2s1)CC(O)c1ccccc1 (stereo not drawn)	none (no result: LGR2 antag, LMP1 NFkB inh, TROY signal inh, TWEAK-Fn14 inh)
C[C@@H]1CCCCO[C@@H](CN(C)Cc2ccc(C(F)(F)F)cc2)[C@H](C)CN([C@@H](C)CO)C(=O)c2cc(NC(=O)Nc3ccc(C(F)(F)F)cc3)ccc2O1	none (no result: LMP1 NFkB inh, TROY signal inh, TWEAK-Fn14 inh)
Cc1cc(N2CCOCC2)ccc1/C=C\[N+](=O)[O-]	TROY signal inh 50, EWS-Fli inh inconclusive, TWEAK-Fn14 inh 70 (no result: LGR2 antag)
Cc1csc(NC(=O)C2CCCC2)n1	TWEAK-Fn14 inh 62 (no result: PAX8 reporter, TROY signal inh, EWS-Fli inh)
CCCc1ccc(C(=O)O/N=C(\N)c2ccccn2)cc1	LGR2 antag 103, LMP1 NFkB inh 69, PAX8 reporter 106, TROY signal inh 83, EWS-Fli inh 88, TWEAK-Fn14 inh 99
CCOCCCNCc1ccc(OC)cc1	none (no result: PAX8 reporter, EWS-Fli inh)
C[C@@H]1CN([C@H](C)CO)S(=O)(=O)c2ccc(C#CCN(C)C)cc2O[C@H]1CN(C)C(=O)Nc1ccccc1F	none (no result: LMP1 NFkB inh, PAX8 reporter, TROY signal inh, TWEAK-Fn14 inh)
Cc1cc(NC(=O)COC(=O)C2CCN(S(=O)(=O)c3c(Cl)cccc3Cl)CC2)no1	TWEAK-Fn14 inh 92 (no result: LGR2 antag, PAX8 reporter, TROY signal inh, EWS-Fli inh)
O=C(C[C@H]1CC[C@@H]2[C@H](COC[C@H](O)CN2C(=O)C2CC2)O1)NCc1ccncc1	none (no result: LMP1 NFkB inh, TROY signal inh, TWEAK-Fn14 inh)
Cc1ccc(C(=O)Nc2nnc(-c3ccncc3)o2)cc1	none
CC(C)C#Cc1ccc([C@H]2[C@H](CO)N3C(=O)CN(C(=O)NC4CCCC4)C[C@@H]23)cc1	none (no result: LMP1 NFkB inh, TROY signal inh, TWEAK-Fn14 inh)
CC(=O)c1cc(NC(=O)c2cccc(C(F)(F)F)c2)c(=O)oc1C	PAX8 reporter 88.5
C=CCC[C@H](Cc1ccc(F)cc1)C(=O)OC[C@H](Cc1c[nH]c2ccccc12)NC(=O)[C@H](CC=C)CC(=O)N(CCO)Cc1ccccc1	PAX8 reporter 97.4, TWEAK-Fn14 inh 57.0
CCC1(C)Nc2ccccc2C(=O)N1O (stereo not drawn)	TROY signal inh 58 (no result: LGR2 antag, PAX8 reporter, EWS-Fli inh)
CCc1nnc(NC(=O)c2cccc(OC)c2)s1	none (no result: LGR2 antag, PAX8 reporter, EWS-Fli inh)
CCCNC(=O)C[C@@H]1CC[C@@H]2[C@H](COc3ccc(NC(=O)C4CCCC4)cc3C(=O)N2C)O1	none (no result: LMP1 NFkB inh, TROY signal inh, TWEAK-Fn14 inh)
COC(=O)C[C@@H]1C[C@@H]2c3cc(NS(=O)(=O)c4ccc(OC)cc4)ccc3O[C@@H]2[C@H](CO)O1	none (no result: LMP1 NFkB inh, TROY signal inh, TWEAK-Fn14 inh)
CO[C@H]1CN(C)C(=O)c2cc(NC(=O)C3CC3)ccc2OC[C@@H](C)N(Cc2cccnc2)C[C@@H]1C	none (no result: LMP1 NFkB inh, TROY signal inh, TWEAK-Fn14 inh)
C[C@H](CO)N1C[C@H](C)[C@H](CN(C)S(=O)(=O)c2ccc(Cl)cc2)Oc2c(NC(=O)Nc3cccc4ccccc34)cccc2C1=O	none (no result: LMP1 NFkB inh, PAX8 reporter, TROY signal inh, TWEAK-Fn14 inh)
COc1ccc(/C=N/Nc2nc(-c3cccnc3)nc3ccccc23)cc1OC	none
Cc1cnc(NC(=O)c2cc3c(s2)CCCC3)s1	TROY signal inh 57, TWEAK-Fn14 inh 86 (no result: LGR2 antag, PAX8 reporter, EWS-Fli inh)
CCCc1nc2ccccc2c(C(=O)OCC(=O)Nc2ccc(S(=O)(=O)N3CCOCC3)cc2)c1CC	TROY signal inh 78 (no result: LGR2 antag, PAX8 reporter, EWS-Fli inh)
CCCCCc1cc(=O)oc2c(C(CCN(CC)CC)c3cc(OC)c(OC)c(OC)c3)c(OC)cc(OC)c12 (stereo not drawn)	EWS-Fli inh 51 (no result: LGR2 antag)
CO[C@H]1CN(C)C(=O)c2ccc(NC(=O)C3CC3)cc2OC[C@@H](C)N(Cc2cncnc2)C[C@@H]1C	none (no result: LMP1 NFkB inh, PAX8 reporter, TROY signal inh, TWEAK-Fn14 inh)
O=C(O)c1cccc(N/N=C/c2ccc(-c3ccccc3)cc2)c1	none
COc1ccc(NC(=O)Nc2ccc3c(c2)CC(=O)N([C@@H](C)CO)C[C@@H](C)[C@H](CN(C)Cc2ccc(Oc4ccccc4)cc2)O3)cc1	PAX8 reporter 70 (no result: LMP1 NFkB inh, TROY signal inh, TWEAK-Fn14 inh)
O=C(Nc1ccccc1)N1CCSCC1	TWEAK-Fn14 inh 73 (no result: PAX8 reporter, TROY signal inh, EWS-Fli inh)
C[C@H](CO)N1C[C@H](C)[C@@H](CN(C)S(=O)(=O)c2ccc(Cl)cc2)Oc2c(NC(=O)c3nc4ccccc4s3)cccc2C1=O	PAX8 reporter 72 (no result: LMP1 NFkB inh, TROY signal inh, TWEAK-Fn14 inh)
NCCCn1c(C(=O)c2cc(Cl)c(N)c(Cl)c2)c2ccc([N+](=O)[O-])cc2[n+]1[O-]	PAX8 reporter 70, EWS-Fli inh 55
CCCCCc1cc(=O)oc2c(C(CCN3CCCC(C)C3)c3ccc4c(c3)OCO4)c(OC)cc(OC)c12 (stereo not drawn)	none (no result: LGR2 antag)
COc1ccc(S(=O)(=O)N(C)C[C@@H]2Oc3c(NS(=O)(=O)c4ccc(F)cc4)cccc3C(=O)N([C@H](C)CO)C[C@H]2C)cc1	none (no result: LMP1 NFkB inh, TROY signal inh, TWEAK-Fn14 inh)
C[C@H]1CN([C@@H](C)CO)C(=O)c2cccc(NC(=O)Nc3ccc(F)cc3)c2O[C@H]1CN(C)S(=O)(=O)c1ccc(Cl)cc1	PAX8 reporter 67 (no result: LMP1 NFkB inh, TROY signal inh, TWEAK-Fn14 inh)
O=C(CCN1C(=O)c2ccccc2C1=O)Oc1ccc2ccccc2c1	none (no result: LGR2 antag, EWS-Fli inh)
COc1cc(OC)c2c(-c3cccc(-c4ccc(OC)c(OC)c4)c3)cc(=O)oc2c1	EWS-Fli inh 52.9, TWEAK-Fn14 inh 96.8
CN(C)CCNc1ncnc2c1cnn2-c1ccc(Cl)cc1	none
C[C@@H]1CCCCO[C@H](CN(C)C(=O)C2CCCCC2)[C@@H](C)CN([C@H](C)CO)C(=O)c2cc(NC(=O)CCCCCC(=O)Nc3ccccc3N)ccc2O1	none (no result: LMP1 NFkB inh, TROY signal inh, TWEAK-Fn14 inh)
CCC1CCCCN1S(=O)(=O)c1ccc(NC(=O)C2CCN(C(=O)c3ccco3)CC2)cc1 (stereo not drawn)	PAX8 reporter 64.0
O=C(NN=Cc1cc(Cl)ccc1[N+](=O)[O-])c1cccc2ccccc12	none
CC(C)CC#Cc1ccc2c(c1)O[C@H](CN(C)Cc1ccccn1)[C@H](C)CN([C@H](C)CO)S2(=O)=O	none (no result: LMP1 NFkB inh, TROY signal inh, TWEAK-Fn14 inh)
Cc1noc(C)c1COC(=O)[C@@H](NC(=O)c1ccccc1)C(C)C	PAX8 reporter 69
O=C(Nc1nc2ccccc2[nH]1)c1ccccc1F	LMP1 NFkB inh 77, TROY signal inh 84, TWEAK-Fn14 inh 102 (no result: LGR2 antag, PAX8 reporter, EWS-Fli inh)
